This is part of a sample that, as a whole, favours compounds with a hit. Of some 83,000 tested, about 20% had one in any assay.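 96-well plates, one dose, 48 hours. Percent growth reported; active if below 10.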 Unmarked numbers belong to inactive results. Activity calls are given as the source filed them.
Key:
Test in all cases: NCI-60 one-dose screen, 48 h (100 = growth as untreated, 0 = no growth, -100 = all killed)
Details in all cases: 10 µM unless noted
[1] = tested on: HCT-15 colon
[2] = tested on: HT29 colon
[3] = tested on: SNB-75 CNS
[4] = tested on: SNB-19 CNS
[5] = tested on: U251 CNS
[6] = tested on: PC-3 prostate
[7] = tested on: SK-MEL-5 melanoma
[8] = tested on: UACC-62 melanoma
[9] = tested on: LOX IMVI melanoma
[10] = tested on: SK-MEL-28 melanoma
[11] = tested on: SK-MEL-2 melanoma
[12] = tested on: EKVX NSCLC
[13] = tested on: SN12C renal
[14] = tested on: UO-31 renal
[15] = tested on: TK-10 renal
[16] = tested on: ACHN renal
[17] = tested on: CAKI-1 renal
[18] = tested on: A498 renal
[19] = tested on: CCRF-CEM leukemia
[20] = tested on: MOLT-4 leukemia

Molecule `O=C(/C=C/c1ccc(F)cc1)c1ccc(O)cc1` has a growth [1] of 73.5%, a growth [2] of 93.2% and a growth [3] of 95.3%. The growth [4] was 91.4%, the growth [5] was 66.7% and the growth [6] was 95.4%. The growth [7] was 94%, the growth [8] was 88% and the growth [9] was 63.3%. It also gave a growth [10] of 109%, a growth [11] of 115% and a growth [12] of 104%. The growth [13] was 91.9%, the growth [14] was 91.9% and the growth [15] was 106%. It also gave a growth [16] of 102%, a growth [17] of 87% and a growth [18] of 101%. It also gave a growth [19] of 77.6% and a growth [20] of 92.5%.
In the case of `C=C(C=O)[C@@H]1CC[C@]2(C)[C@H](CC=C3[C@H]4[C@@H](C)[C@H](C)CC[C@]4(C(=O)OC)CC[C@]32C)[C@@]1(C)CCC#N`, the growth [1] is reported as -55% (active), the growth [2] is reported as -37.4% (active) and the growth [3] is reported as 67.6%. The growth [4] was 25.2%, the growth [5] was 5.57% (active) and the growth [6] was 9.4% (active). The growth [7] was -98% (active), the growth [8] was -31.9% (active) and the growth [9] was -86.1% (active). The growth [10] was -39.4% (active), the growth [11] was -27.6% (active) and the growth [12] was 15.2%. The growth [13] was 12.9%, the growth [14] was -83.5% (active) and the growth [15] was 35.7%. The growth [16] was -71.9% (active), the growth [17] was 3.89% (active) and the growth [18] was 81.1%. For the same molecule, the growth [19] was 10.7% and the growth [20] was 1.4% (active).
With `COc1cc2c(cc1OC)C(Sc1ccc(C)cc1)c1c(nc(N)c(C#N)c1N)O2` (stereo not given) the growth [1] was -74.3% (active), the growth [2] was -21.2% (active) and the growth [3] was 29%. The growth [4] was -68.9% (active), the growth [5] was -69.9% (active) and the growth [6] was -71.1% (active). For the same molecule, the growth [7] was -94.6% (active), the growth [8] was -45% (active) and the growth [9] was -90.5% (active). The growth [10] was -80.3% (active), the growth [11] was -20% (active) and the growth [12] was -84.3% (active). The growth [13] was -64.3% (active), the growth [14] was -99.7% (active) and the growth [15] was -63.6% (active). The growth [16] was -95.8% (active), the growth [17] was -62.9% (active) and the growth [18] was -54.7% (active). The growth [19] was 2.14% (active) and the growth [20] was -9.07% (active).
For `NC(N)=Nc1ccc(Nc2cccc(Oc3ccc(Cl)c(C(F)(F)F)c3)c2)cn1`, the growth [1] was 42%, the growth [2] was 18.9% and the growth [3] was 52.7%. The growth [4] was 24.3%, the growth [5] was -68.8% (active) and the growth [6] was -55.8% (active). For the same molecule, the growth [7] was 28.3%, the growth [8] was 45.6% and the growth [9] was -97.2% (active). It also gave a growth [10] of 60.7%, a growth [11] of 74.9% and a growth [12] of 30.5%. The growth [13] was -71.8% (active), the growth [14] was 56.4% and the growth [15] was 81.7%. It also gave a growth [16] of 55.7%, a growth [17] of 42.9% and a growth [18] of 62.8%. The growth [19] was -9.86% (active) and the growth [20] was 0.616% (active).
For `COc1ccc(-c2nc(C(Cl)Cl)nc3cc(-c4ccccc4)nn23)cc1`, the growth [1] was 4.52% (active), the growth [2] was -20.2% (active) and the growth [3] was -9.44% (active). For the same molecule, the growth [4] was 5.79% (active), the growth [5] was -51.7% (active) and the growth [6] was 35.5%. For the same molecule, the growth [7] was 34.1%, the growth [8] was 37.9% and the growth [9] was 23.7%. The growth [10] was -46.4% (active), the growth [11] was 77.4% and the growth [12] was -3.98% (active). The growth [13] was 29.1%, the growth [14] was 25.7% and the growth [15] was 33.1%. For the same molecule, the growth [16] was -55.3% (active), the growth [17] was -14.5% (active) and the growth [18] was -33.4% (active). The growth [19] was 18.2% and the growth [20] was 4.01% (active).
Work on `COc1ccc(OC)c(-c2nc(SCC(=O)c3ccc(Br)cc3)nc(Nc3ccc(S(N)(=O)=O)cc3)c2C#N)c1` yielded a growth [1] of 22.1%, a growth [2] of 27.2% and a growth [3] of 22.1%. The growth [4] was 49.9%, the growth [5] was 37.6% and the growth [6] was 35.3%. The growth [7] was 56.1%, the growth [8] was 42.7% and the growth [9] was 32.6%. For the same molecule, the growth [10] was 57.7%, the growth [11] was 30.4% and the growth [12] was 63.7%. It also gave a growth [13] of 49.1%, a growth [14] of 59.2% and a growth [15] of 96.3%. It also gave a growth [16] of 55.9%, a growth [17] of 34.4% and a growth [18] of 26.4%. The growth [19] was 35.4% and the growth [20] was 28.5%.
With `CNC(=O)c1c(NC(=O)c2ccccc2C(F)(F)F)sc2c1CCC(=O)C2` the growth [1] was 9.11% (active), the growth [2] was 26.5% and the growth [3] was 93.1%. It also gave a growth [4] of 41.1%, a growth [5] of 24.8% and a growth [6] of 14.8%. For the same molecule, the growth [7] was -17.1% (active), the growth [8] was 16.6% and the growth [9] was 22%. It also gave a growth [10] of 45.4%, a growth [11] of 88.1% and a growth [12] of 23.9%. For the same molecule, the growth [13] was 62.1%, the growth [14] was 3.82% (active) and the growth [15] was 26.2%. The growth [16] was 9.31% (active), the growth [17] was 0.09% (active) and the growth [18] was 80.4%. For the same molecule, the growth [19] was 11.9% and the growth [20] was 18.3%.
With `CCN(CC)c1ccc(NC2=C(Cl)C(=O)c3nc(C)ccc3C2=O)cc1` the growth [1] was -52.7% (active), the growth [2] was 104% and the growth [3] was 126%. For the same molecule, the growth [4] was 102%, the growth [5] was 94.3% and the growth [6] was 74.2%. For the same molecule, the growth [7] was 79.3%, the growth [8] was 95.2% and the growth [9] was -71.6% (active). For the same molecule, the growth [10] was 37.5%, the growth [11] was 84.9% and the growth [12] was -5.94% (active). For the same molecule, the growth [13] was 64%, the growth [14] was -60% (active) and the growth [15] was 164%. The growth [16] was -61.2% (active), the growth [17] was 51.7% and the growth [18] was 104%. The growth [19] was 0.0595% (active) and the growth [20] was 0.296% (active).
